# Bioassay records as filed in PubChem.
# RBX1-CUL1 inh = inhibitors of human ROC1-CUL1 ubiquitin ligase activity | in vitro K48 di-Ub FRET, acceptor:donor ratio, 45 min | inhibition, % at 10 µM | actives 0.6% (n = 140,000) | AID 1347404, 2020 | E3 ubiquitin-protein ligase RBX1 (Homo sapiens) + Cullin-1 (Homo sapiens), P62877+Q13616; in the data active = inhibition above about 25%
# An asterisk follows results filed as active. The sample as a whole holds a higher share of hits than the screen did.
SMILES,RBX1-CUL1 inh
CN(C)c1ccc(/C=C2\N=C(c3ccccc3)N(NC(=O)c3ccccc3Br)C2=O)cc1,40.1*
CCOc1ccc2cc(S(=O)(=O)O)ccc2c1N,8.0
CCN(C(=O)C1CCN(C(=O)c2ccc(Cl)cc2)CC1)C1CCCCC1,-7.4
Cc1cccc2c(=O)oc(-c3cccc(F)c3)nc12,1.2
N#CC1C(=O)N=C(SCC(=O)NC23CC4CC(CC(C4)C2)C3)C(C#N)C12CCCCC2 (centres undefined),4.9
CCOc1cc(/C=C2\C(=O)NC(=O)N(c3ccc(Cl)cc3)C2=O)cc(Br)c1O,3.7
O=[N+]([O-])c1ccsc1C1OCCO1,-8.1
N#CC1=C(c2ccccc2)CC(C(F)(F)F)=NC1=S,5.5
CCCCCCOC(=O)C(CCCCN1C(=O)c2ccccc2C1=O)N1C(=O)c2ccccc2C1=O (centres undefined),5.3
O=C(O)CNS(=O)(=O)c1cccc2ccccc12,6.6
CC(C)(C)n1ncc(OCC(=O)c2ccc(Br)cc2)c(Cl)c1=O,-7.3
COc1ccccc1NC(=O)CSc1ncc2c(n1)-c1cc(Cl)ccc1N(C)S2(=O)=O,-8.1
CC1=CC=CN2C(=O)C(C(=O)NCCCN3CCCCC3C)C(=O)N=C12 (centres undefined),-7.0
Cc1ncc2c(c1-c1noc(-c3ccc(N)nc3)n1)CCN(CC1CCCC1)C2,1.8
Cn1c(=O)c2c(nc3n(-c4ccc(O)cc4)c(-c4ccc(Br)cc4)cn23)n(C)c1=O,-13.9
COc1ccccc1N=Cc1cc2c(cc1O)OC(=N)C(C#N)C2c1cccc(F)c1 (centres undefined),21.0
O=C1c2ccsc2CCc2sccc21,3.9
NC(=O)CSc1nc(SCC(N)=O)c2cnn(-c3ccccc3)c2n1,-2.0
CCCc1nn2c(=O)cc(N3CCCCC3)nc2s1,-9.1
CCOC(=O)C1C=Nc2nc(NCc3cccc(Br)c3)nn2C1=O (centres undefined),-1.3
Cc1ccc(N2C(=O)/C(=C/c3ccc(-c4ccccc4)o3)C(=O)NC2=S)cc1Cl,-2.4
CCOC(=O)c1ccc(NC(=O)CN2C(=O)S/C(=C/C(C)=C/c3ccccc3)C2=O)cc1,6.6
Cc1cc(/C=N/NC(=O)C(=O)Nc2cccc(Cl)c2)c(C)n1-c1ccccc1C(F)(F)F,-6.9
O=C1C(=O)N(CCN2CCOCC2)C(c2cccc(F)c2)C1C(=O)c1ccccc1 (centres undefined),2.5
Cc1sc2nc(-c3ccccc3)[nH]c(=O)c2c1C,7.1
SMILES,RBX1-CUL1 inh
COc1ccc(OC)c(NC(=O)C2CCN(S(=O)(=O)c3c(C)noc3/C=C/c3ccc(C)cc3)CC2)c1,-8.3
O=C1NN(c2ccc(I)cc2)C(=O)/C1=C\c1ccc(O)c(O)c1,106.3*
CCOC(=O)C1=C(C)N=c2s/c(=C/c3ccccc3O)c(=O)n2C1c1ccc2c(c1)OCO2 (centres undefined),-6.1
Cc1ncccc1C(=O)NNS(=O)(=O)c1ccccc1,-1.1
Cc1ccc(C)c(/C=C2\C(=O)ON=C2c2ccccc2)c1,-1.4
COc1cccc(CC(C2CCN(C(=O)Cc3csc(C)n3)CC2)N(C)C(=O)CC(C)C)c1 (centres undefined),1.7
Cc1ccc(NC(=O)c2ccc3c(c2)C(=O)N(CC(C)C)C3=O)c(C(=O)O)c1,12.5
O=C(O)C1=NN(c2ccccc2)C(=O)/C1=C\c1ccc(Cl)cc1Cl,40.3*
Cc1ccc(-n2c(SCC(=O)OC3CCCCC3)nnc2-c2ccncc2)cc1,-8.6
O=C1NC(=S)N(c2ccc(Br)cc2)C(=O)/C1=C/c1ccc(Sc2nc3ccccc3[nH]2)o1,107.6*
COC1=CC(=NC#N)C(Br)=CC1=NC#N,103.9*
CCCN1CCC(NC2CCCc3nc(-c4ccccc4)ncc32)CC1 (centres undefined),2.6
Cc1ccc(/C=C/C(=O)Nc2cccnc2)o1,44.7*
COc1ccc(-n2ncc(C(C)NCc3ccccn3)c2C)cc1 (centres undefined),5.1
CCOC(=O)N1CC=C2C(C#N)C(=N)C(C#N)(C#N)[C@H](c3cccc(F)c3)[C@H]2C1 (some centres undefined),6.4
O=C1NN(c2ccc(F)c(Cl)c2)C(=O)/C1=C\c1ccc(F)cc1,76.9*
CC1=NN(c2ccccc2)C(=O)/C1=C/c1ccccc1OCc1ccc(C(=O)O)cc1,51.4*
O=C(O)c1sccc1-c1ccsc1C(=O)O,-1.0
CCOc1cc(/C=C2\C(=O)N(c3ccc(C(=O)O)cc3)N=C2C(F)(F)F)cc(Br)c1O,62.4*
COc1ccc(-c2cc(-c3ccccc3)nc3sc(C(=O)Nc4cc(Cl)cc(Cl)c4)c(N)c23)cc1,-0.5
O=C(Oc1cc(=O)n(-c2ccccc2)c2c1CCCC2)c1ccccc1,4.9
O=C1NN(c2ccc(Cl)c(Cl)c2)C(=O)/C1=C/c1ccc(Br)cc1,57.4*
Cc1ncc2c(c1CNC(=O)c1ccc3c(c1)OCO3)CCN(C(=O)COc1ccccc1Cl)C2,-1.2
CCN1CCCC1CNC(=O)CCC1CCN(C2CCN(C(C)=O)CC2)CC1 (centres undefined),-0.3
